# Laboratory results published in PubChem BioAssay (NCATS).
# Values joined by “and” are separate entries in the source; they are usually repeats but may differ in a detail not shown here. Identical values can stand only once. Inconclusive results are not listed. A call without a number means that no potency is given here. Active and inactive are the calls of the source. Calls follow the shape of the full dose curve. Peptide text beside a SMILES is read from it.
# Key:
# [1] = Cytotoxicity counterscreen for inhibitors of SARS-CoV-2 cell entry (AID 1645845); conditions: outcome: dose series up to 57.1 µM unless noted; also: nearly all actives have a fitted effect of over 50% in size
# How it was run: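 Expi293F/hACE2 cells seeded overnight; cpd pin-transferred in DMSO, 1 h preincubation, + media, 48 h 37 C 5% CO2; ATPLite 1step luminescence; normalized to cells and no cells.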
# [2] = Primary qHTS to identify inhibitors of SARS-CoV-2 cell entry (AID 1645846); conditions: SARS-CoV-2 pseudovirus cell entry assay, luminescence; activity change, negative = inhibition: at 57.1 µM (top of the series) unless noted; also: nearly all actives have a fitted effect of over 45% in size
# How it was run: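 Entry measured by luciferase signal 48 h after adding SARS-CoV-2-S pseudotyped MLV particles to HEK293-ACE2 cells preincubated 1 h with compounds. Normalisation: bald particles and spike particles.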
# [3] = VSVG counterscreen qHTS to identify inhibitors of SARS-CoV-2 cell entry (AID 1645847); also: nearly all actives have a fitted effect of over 65% in size
# How it was run: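 Luminescence read after 48 h infection at 37 C with VSV-G-pseudotyped MLV particles, following 1 h compound exposure of Expi293F cells stably expressing human ACE2; scaled between bald particle and VSV-G particle wells.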
# Potency is read from the fitted curve at half-maximal effect.
smiles,measurement,setting,value
O=C(/C=C/c1ccc(CN(CCO)CCc2c[nH]c3ccccc23)cc1)NO,Potency,[1],inactive
same,"activity change, negative = inhibition",[2],-7.55%
NS(=O)(=O)Oc1ccc2c3c(c(=O)oc2c1)CCCCC3,Potency,[1],inactive
same,Potency,[2],inactive
Cc1cc(C)c2c(c1)[C@@H](N(Cc1cc(C(F)(F)F)cc(C(F)(F)F)c1)c1nnn(C)n1)CCCN2CC1CCC(C(=O)O)CC1 (some centres not stated),Potency,[1],inactive
same,"activity change, negative = inhibition",[2],-28%
N#C[C@@H]1C[C@@H]2C[C@@H]2N1C(=O)[C@@H](N)C12CC3CC(CC(O)(C3)C1)C2,Potency,[1],inactive
same,"activity change, negative = inhibition",[2],-14.2%
Cc1[nH]cnc1CN1CCN(C(=O)N[C@@H](CC(C)C)C(=O)O)[C@@H](Cc2ccccc2)C1=O,Potency,[1],inactive
same,"activity change, negative = inhibition",[2],3.22%
CC(C)(NS(=O)(=O)c1ccc2c(Cl)cnc(N=C(N)N)c2c1)C(=O)O,Potency,[1],inactive
same,"activity change, negative = inhibition",[2],0.398%
CCc1cc2c(c(OCC(F)(F)F)c(C(=O)NC3CCN(C(=O)CO)CC3)n2C)c(=O)n1CC(=O)c1ccccc1,Potency,[1],inactive
same,"activity change, negative = inhibition",[2],-53.6%
O=C(NOCCO)c1ccc2cncn2c1Nc1ccc(I)cc1F,Potency,[1],inactive
same,"activity change, negative = inhibition",[2],-11.2%
Cc1ccc(NC(=O)Nc2nnc(Sc3ncnc4cc(OCCCN5CCOCC5)ccc34)s2)cc1,Potency,[1],inactive
same,Potency,[2],inactive
O=C(O)c1cnn(-c2nc3cc(OC(F)(F)F)c(Cl)cc3[nH]2)c1,Potency,[1],inactive
same,Potency,[2],inactive
O=C(c1ccc(NS(=O)(=O)c2cccc3cccnc23)cc1)N1CCN(CC2CC2)CC1,Potency,[1],inactive
same,"activity change, negative = inhibition",[2],-15.9%
CONC(=O)Nc1ccc(-c2sc3c(c2CN(C)C)c(=O)n(-c2ccc(OC)nn2)c(=O)n3Cc2c(F)cccc2F)cc1,Potency,[1],inactive
same,"activity change, negative = inhibition",[2],-24.2%
CCOc1cc(/C=C2/C(=O)N(c3ccccc3)N=C2C)cc(Cl)c1OCC(=O)OC,Potency,[1],inactive
same,"activity change, negative = inhibition",[2],-12.7%
CCCNC(=O)c1cn2ncnc(Nc3cc(C(=O)NC4CC4)ccc3C)c2c1C,Potency,[1],inactive
same,"activity change, negative = inhibition",[2],-27.9%
Cc1cc(OCc2nnc(SC3CCCC3)n2-c2cccnc2)ccc1-c1ccc(S(C)(=O)=O)cc1,Potency,[1],inactive
same,"activity change, negative = inhibition",[2],-22.4%
CC(C)(c1ccc(OCC(O)CO)cc1)c1ccc(OCC(O)CCl)cc1 (configuration not stated),Potency,[1],inactive
same,"activity change, negative = inhibition",[2],-34.4%
Nc1nccn2c(C3CCC(C(=O)O)CC3)nc(-c3cc4cccc(Cl)c4[nH]3)c12 (configuration not stated),Potency,[1],inactive
same,"activity change, negative = inhibition",[2],-18%
CC(=O)N[C@H]1[C@H](O[C@@H]2c3ccc(c(Cl)c3)Oc3cc4cc(c3O[C@@H]3O[C@H](CO)[C@@H](O)[C@H](O)[C@H]3NC(=O)CCCCCCCC(C)C)Oc3ccc(cc3Cl)C[C@H]3NC(=O)[C@H](N)c5ccc(O)c(c5)Oc5cc(O)cc(c5)[C@H](NC3=O)C(=O)N[C@H]4C(=O)N[C@H]3C(=O)N[C@@H]2C(=O)N[C@@H](C(=O)O)c2cc(O)cc(O[C@H]4O[C@H](CO)[C@@H](O)[C@H](O)[C@@H]4O)c2-c2cc3ccc2O)O[C@H](CO)[C@@H](O)[C@@H]1O,Potency,[1],inactive
same,"activity change, negative = inhibition",[2],-12.4%
COc1cccc(OCCCN)c1-c1cc(Nc2cnc(C#N)cn2)n[nH]1,Potency,[1],inactive
same,"activity change, negative = inhibition",[2],-33%
Cc1nc2cccc(N)c2c(=O)n1C1CCC(=O)NC1=O (configuration not stated),Potency,[1],inactive
same,"activity change, negative = inhibition",[2],-12.7%
COc1ccc(-c2c(C)nn3c(NCCN4CCOCC4)cc(C)nc23)cc1OC,Potency,[1],inactive
same,"activity change, negative = inhibition",[2],3.31%
O=C(O)C1=CO[C@@H](O[C@@H]2O[C@H](CO)[C@@H](O)[C@H](O)[C@H]2O)[C@@H]2C(CO)=CC[C@H]12,Potency,[1],inactive
same,Potency,[2],inactive
CC(=O)Nc1ccc(C(=O)Nc2ccccc2N)cc1,Potency,[1],7.08 µM (active)
same,Potency,[2],inactive
Cc1ccc(NC(=O)[C@H]2CCCN(C(=O)c3c(C)cccc3F)[C@H]2c2ccc(NC3CCCC3)cc2)cc1C(F)(F)F,Potency,[1],inactive
same,"activity change, negative = inhibition",[2],-27.6%
CS(=O)(=O)c1ccc(-c2nnc(/C=C/c3nnc(-c4ccc(C#N)cc4)o3)n2-c2ccccc2Cl)nc1,Potency,[1],inactive
same,"activity change, negative = inhibition",[2],-12.6%
C=C1CCC[C@]2(C)C=C3OC(=O)C(C)=C3C[C@@H]12,Potency,[1],inactive
same,"activity change, negative = inhibition",[2],-28.3%
C[C@]1(C(=O)N(CCCC(=O)O)Cc2cccc(Cl)c2)CCN1C(=O)c1csc2ccccc12,Potency,[1],inactive
same,"activity change, negative = inhibition",[2],-20.2%
COc1cc2c(NC3CCN(C)CC3)nc(N3CCCN(C)CC3)nc2cc1OCCCN(C)C,Potency,[1],inactive
same,"activity change, negative = inhibition",[2],-3.44%
CC1(C)CN(C(=O)c2ccc(-c3cccc4nc(NC(=O)C5CC5)nn34)cc2)C1,Potency,[1],inactive
same,"activity change, negative = inhibition",[2],-61.8%
Cc1c(-c2cnccn2)ssc1=S,Potency,[1],inactive
same,"activity change, negative = inhibition",[2],3.56%
Cc1cc(C)c(S(=O)(=O)N(CCc2cccc(Br)c2)Cc2ccc(-c3cccc(S(C)(=O)=O)c3)cc2)c(C)c1,Potency,[1],inactive
same,"activity change, negative = inhibition",[2],-5.91%
COc1cccc(Nc2ncnn3ccc(CN4CC[C@@H](N)[C@H](O)C4)c23)c1,Potency,[1],inactive
same,Potency,[2],inactive
Nc1nc(OCc2cc(Br)cs2)c2[nH]cnc2n1,Potency,[1],inactive
same,Potency,[2],inactive
CC(C)(C)C(=O)N1N=CC[C@H]1c1ccccc1,Potency,[1],inactive
same,"activity change, negative = inhibition",[2],-3.46%
Cn1cc(-c2ccc3c(c2)CCN3C(=O)Cc2cccc(C(F)(F)F)c2)c2c(N)ncnc21,Potency,[1],inactive
same,"activity change, negative = inhibition",[2],3.56%
Cn1cc(-c2nc(N[C@@H]3CCCC[C@@H]3N)c(F)c3c2C(=O)NC3)cn1,outcome,[1],inactive [at 5.25 µM]
same,"activity change, negative = inhibition",[2],4.2% [at 5.25 µM]
C[C@H]1CN(C2COC2)CCN1c1ccc(Nc2cc(-c3ccnc(N4CCn5c(cc6c5CC(C)(C)C6)C4=O)c3CO)cn(C)c2=O)nc1,Potency,[1],inactive
same,"activity change, negative = inhibition",[2],-10.4%
Cc1cc(O)c(-c2ccc([C@@H](C)CN)cc2)c2c1[nH]c(=O)c1sccc12,Potency,[1],inactive
same,"activity change, negative = inhibition",[2],-4.37%
O=c1ncccn1[C@@H]1O[C@H](CO)[C@@H](O)[C@H]1O,Potency,[1],inactive
same,Potency,[2],inactive
COc1c(Nc2ncc(Cl)c(N[C@H]3[C@H](C(N)=O)[C@@H]4C=C[C@@H]3C4)n2)ccc2c1CCC(N1CCOCC1)CC2 (some centres not stated),Potency,[1],inactive
same,"activity change, negative = inhibition",[2],-55.4%
CC[C@H]1OC(=O)[C@H](C)[C@@H](O[C@H]2C[C@@](C)(OC)[C@@H](O)[C@H](C)O2)[C@H](C)[C@@H](O[C@@H]2O[C@H](C)C[C@H](N(C)C)[C@H]2O)[C@](C)(O)C[C@@H](C)C(=O)[C@H](C)[C@@H](O)[C@]1(C)O,Potency,[1],inactive
same,Potency,[2],inactive
O=C(Nc1ccc2c(c1)CCN(Cc1ncn[nH]1)C2)c1ccccc1-c1ccc(C(F)(F)F)cc1,Potency,[1],inactive
same,"activity change, negative = inhibition",[2],-32.8%
O=C1S/C(=C\c2ccc(OCc3cccc(B(O)O)c3)cc2)C(=O)N1Cc1ccc(F)cc1,Potency,[1],inactive
same,"activity change, negative = inhibition",[2],-28.4%
CN(C)CCNC(=O)COc1c2cccc1Cc1cccc(c1OCC(=O)NCCN(C)C)Cc1cccc(c1OCC(=O)NCCN(C)C)Cc1cccc(c1OCC(=O)NCCN(C)C)C2,"activity change, negative = cytotoxicity",[1],-11.8% [at 11.3 µM] (inactive)
same,outcome,[2],inactive [at 11.3 µM]
CC(C)Cc1ccc([C@@H](C)C(=O)NS(C)(=O)=O)cc1,Potency,[1],inactive
same,"activity change, negative = inhibition",[2],3.55%
Cc1cnc(Nc2ccc(F)cc2Cl)nc1-c1c[nH]c(C(=O)NC(CO)c2cccc(Cl)c2)c1 (configuration not stated),Potency,[1],inactive
same,Potency,[2],8.91 µM (active)
same,Potency,[3],1.92 µM (active)
CCC(=O)NC[C@H](Cc1ccc(OCCc2nc(-c3ccccc3)oc2C)cc1)N/C(C)=C\C(=O)c1ccc(C(F)(F)F)cc1,Potency,[1],inactive
same,"activity change, negative = inhibition",[2],-18.7%
O=c1c(-c2ccc(O)cc2)coc2cc(O[C@@H]3O[C@H](CO)[C@@H](O)[C@H](O)[C@H]3O)ccc12,Potency,[1],inactive
same,Potency,[2],inactive
COc1ccccc1C(=O)Nc1cc2c(cc1N1CCCC1)n(C)c(=O)n2C,Potency,[1],inactive
same,"activity change, negative = inhibition",[2],-27%
N[C@@H](CCC(=O)O)C(=O)N[C@@H](Cc1c[nH]c2ccccc12)C(=O)O (H-Glu-Trp-OH),Potency,[1],inactive
same,Potency,[2],inactive
Cc1c(F)cccc1NC(=O)Nc1ccc(Cl)c(S(=O)(=O)[C@H]2CCCNC2)c1O,Potency,[1],inactive
same,Potency,[2],inactive
COc1cccc(-c2c(C)n(Cc3c(F)cccc3C(F)(F)F)c(=O)n(C[C@H](NCCCC(=O)O)c3ccccc3)c2=O)c1F,Potency,[1],inactive
same,"activity change, negative = inhibition",[2],-17.5% and -28.9%
CO[C@H]1O[C@@H]2O[C@@]3(C)CC[C@H]4[C@H](C)CC[C@@H]([C@H]1C)[C@@]24OO3,Potency,[1],inactive
same,"activity change, negative = inhibition",[2],-14.8%
C=CC(=O)N1C[C@H](Nc2ncnc3[nH]ccc23)CC[C@@H]1C,Potency,[1],inactive
same,Potency,[2],inactive
O=C(O)CCCCN(CCc1ccccc1OCc1ccc(CCc2ccccc2)cc1)Cc1ccc(C(=O)O)cc1,Potency,[1],inactive
same,Potency,[2],inactive
CCNCCS(=O)(=O)NC[C@@]1(c2ccccc2)SC(NC(=O)C(C)(C)C)=NN1C(=O)C(C)(C)C,Potency,[1],inactive
same,"activity change, negative = inhibition",[2],-77.9%
same,Potency,[3],0.0541 µM (active)
COc1cc2nc(-c3cc(F)ccc3O)nc(N[C@@H]3CNC[C@H]3C(C)(C)O)c2cc1OC,Potency,[1],3.98 µM (active)
same,Potency,[2],5.01 µM (active)
Cc1cc(-c2cnn3c(NCC4CC(C)(O)C4)cc(Oc4cccnc4)nc23)ccc1C(=O)NC1CC1 (configuration not stated),"activity change, negative = cytotoxicity",[1],4.49% [at 5.25 µM] (inactive)
same,"activity change, negative = inhibition",[2],-11.3% [at 5.25 µM]
CC1(C)OC2=C(C(=O)c3ccccc3C2=O)[C@H](NCc2ccccc2)[C@@H]1O,Potency,[1],10 µM (active)
same,Potency,[2],3.16 µM (active)
CONC(=O)c1ccccc1Nc1cc(Nc2cc(C)nn2C(C)C)ncc1Cl,Potency,[1],inactive
same,"activity change, negative = inhibition",[2],-10.2%
